SMN2 splice enh: SMN2 splice variant enhancement | 210,000 compounds, 2.8% hits | AID 1458 | Potency, µM (series often up to 46.1 µM), without a hit: at the top dose activity change, positive = activation, hits mostly activators | HEK293 SMN2-luciferase splicing reporter, luminescence, 30-36 h; further: % of control where 0% means no effect; nearly all actives have a fitted effect of over 55% in size
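qHTS luciferase splicing reporter: luminescence rises when SMN2 exon 7 is included in transfected HEK293 cells. Compound exposure lasted 30-36 h at 37C, with 4.5 mM final sodium butyrate as control, followed by a ONE-Glo read.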
KinaseGlo FLuc: counter-screen: inhibitors of Kinase-Glo firefly luciferase. Kinase-Glo luciferase, ATP luminescence, 8 min. Q27757. AID 1379. 200,000 compounds, 0.28% hits. Potency, µM (series often up to 38.3 µM), for inactives: top-dose activity change, negative = inhibition, hits mostly inhibitors; further: on the % scale 0 is the no-effect control and ±100 the full control effect; nearly all actives have a fitted effect of over 60% in size
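Recombinant Kinase-Glo luciferase, 10 uM ATP (linear range), luciferin; imidazole pH 7.2 / KCl / MgCl2 / Tween / BSA buffer; 8 min RT; luminescence.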
NPC1 prom act: activators of NPC1 promoter; Potency, µM (titrated, usually from 9.22 µM), inactives show at the top dose activation, actives largely listed as activators; 320,000 compounds, 2.4% hits; AID 485313; Huh7 NPC1 promoter luciferase reporter, 24 h; further: % of control where 0% means no effect; nearly all actives have a fitted effect of over 60% in size
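Huh7 cells stably carrying NPC1 promoter–luciferase, plated in Opti-MEM with 10% FBS for 2 h, were exposed to compound in DMSO for 24 h at 37 °C; luciferase reagent was added for 10 min and luminescence read.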
ELG1 genotox: genotoxicity induction in ELG1-luciferase HEK293T cells; HEK293T ELG1-luciferase reporter, luminescence, 16 h; Potency, µM (doses to about 46 µM), for the others: at the top dose activity change, positive = activation, usual class: activators; 330,000 compounds, 1.3% hits; AID 504466; further: % of control where 0% means no effect; nearly all actives have a fitted effect of over 60% in size
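16 hr compound incubation (37 °C, 5% CO2) of HEK293T cells carrying luciferase-tagged ELG1; luciferase then measured by ONE-Glo luminescence after 30 min at RT.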
FLuc modulator: firefly luciferase modulation, counter-screen for miR-21 project | purified FLuc, Km substrates, luminescence inhibition | P08659 | Potency, µM (titrated, usually from 57.5 µM), without a hit: at the top dose activity change, negative = inhibition, hits mostly inhibitors | 360,000 compounds, 6.9% hits;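 further: plate controls were vehicle for no effect and reference inhibitor for full effect; nearly all actives have a fitted effect of over 55% in size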
Target sequence (P08659 whole entry, looked up): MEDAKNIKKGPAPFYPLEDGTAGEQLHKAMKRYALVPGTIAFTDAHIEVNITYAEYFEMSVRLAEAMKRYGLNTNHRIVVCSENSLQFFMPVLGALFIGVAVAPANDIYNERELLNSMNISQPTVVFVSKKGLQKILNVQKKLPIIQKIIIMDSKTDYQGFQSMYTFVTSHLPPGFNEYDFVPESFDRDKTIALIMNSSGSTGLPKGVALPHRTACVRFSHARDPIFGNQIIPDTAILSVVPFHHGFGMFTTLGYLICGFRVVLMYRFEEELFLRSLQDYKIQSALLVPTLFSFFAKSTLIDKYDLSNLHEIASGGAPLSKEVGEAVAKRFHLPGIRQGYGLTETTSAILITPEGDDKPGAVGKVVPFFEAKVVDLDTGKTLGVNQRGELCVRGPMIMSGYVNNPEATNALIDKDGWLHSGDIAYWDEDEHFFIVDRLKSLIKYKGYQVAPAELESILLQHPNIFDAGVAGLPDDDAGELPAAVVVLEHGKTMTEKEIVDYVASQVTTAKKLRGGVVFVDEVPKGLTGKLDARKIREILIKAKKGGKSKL
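Purified P. pyralis luciferase (10nM final) with 10uM D-luciferin and 10uM ATP (Km levels) in 50mM Tris acetate pH 7.5, 10mM Mg acetate, 0.01% Tween-20, 0.05% BSA; qHTS 6-point titration, ~60 µM downward; luminescence read.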
Rab9 prom act: Rab9 promoter activation; AID 485297; Huh7 Rab9 promoter-luciferase reporter, luminescence, 24 h; Potency, µM (titrated, usually from 9.22 µM), without a hit: top-dose activation, negative = inhibition, actives largely listed as activators; 320,000 compounds, 2.8% hits; further: % of control where 0% means no effect; nearly all actives have a fitted effect of over 60% in size
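Luminescence read-out: Huh7 cells stably expressing Rab9-luciferase, treated 24 h with compound at 37 °C, then lysed with luciferase reagent for 10 min at ambient before reading.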
The depositor's hits bear a star; u = inconclusive; x = not tested or not shown; [ ] = remark or other dose. Hits are enriched below; roughly 7.4% of the tested compounds scored in any of these assays. The call rests on the fitted dose curve; in most records, active means well fitted curve in the direction sought with a large enough effect; inconclusive means small, poorly fitted or top-dose-only effect, or another doubt; inactive means no such curve, though single readings can be large; an effect the other way counts as inactive or inconclusive. Potency means the concentration at half of the fitted maximal effect.

SMILES	SMN2 splice enh	KinaseGlo FLuc	NPC1 prom act	ELG1 genotox	FLuc modulator	Rab9 prom act
COc1ccc(NC(=O)c2ccc(NC(=O)c3cccs3)cc2)cc1	x	x	-1%	21µM*	-3%	-1%
C/C(=N\NC(=O)c1ccccc1)c1ccccc1Br	u	-5%	u	u	15µM*	u
O=C(N/N=C/c1ccc(O)c(O)c1O)/C(=C/c1ccc([N+](=O)[O-])cc1)NC(=O)c1ccccc1	1%	-3%	-3%	2%	11µM*	-9%
O=C1CN(C(=O)COC(=O)CCC(=O)c2ccc(Cl)cc2)c2ccccc2N1	x	x	x	-2%	x	x
Cc1cccc(NC(=O)c2ccc(Cl)nc2)n1	x	x	10%	18%	-8%	12%
c1ccc(Oc2cccc3cccnc23)nc1	x	x	-6%	2%	-1%	-3%
CC1=C(C(=O)Nc2ccccc2)C(c2ccccn2)n2nc(SCc3ccccc3)nc2N1 (stereo not given)	6%	x	x	x	-6%	x
CN(C)c1ccc(/C=C/C(=O)c2cccc(Br)c2)cc1	-1%	-7%	23%	2%	3µM*	26%
CCC1CCc2c(sc(NC(=O)c3ccco3)c2C(N)=O)C1 (stereo not given)	18µM*	0%	u	u	1.3µM*	2.8µM*
CC(=O)c1ccc(NC(=O)c2cccs2)cc1	10µM*	u	2.8µM*	16µM*	15µM*	2.2µM*
Cc1ccc(O)c(-c2cc(C(F)(F)F)[nH]n2)c1	-18%	1%	-1%	-7%	-11%	-6%
C=CCC1(O)CCOc2ccccc21 (stereo not given)	-3%	1%	x	x	x	x
OCCN1CN=C(Nc2nc3ccccc3o2)NC1	4%	0%	-1%	2%	0%	-2%
N/C(Cc1ccc([N+](=O)[O-])cc1)=N\OC(=O)c1ccco1	x	-2%	-1%	0%	-3%	-3%
N[C@H](Cc1cc(I)c(Oc2ccc(O)c(I)c2)c(I)c1)C(=O)O	3%[20.6 µM]	2%[17.1 µM]	x	x	x	x
O=S(=O)(O)c1ccc2c(N=Nc3c(O)ccc4ccccc34)cccc2c1	-7%[9.22 µM]	-7%[7.66 µM]	x	x	x	x
CCc1ccc(Nc2oc(C)cc(=O)c2C(C)=O)cc1	-10%	-5%	23%	15%	19µM*	16%
O=C(C1CCCCC1)N1CC(=O)N2CCc3ccccc3[C@@H]2C1	-2%[20.6 µM]	-1%[17.1 µM]	x	x	x	x
Brc1ccc(-c2nnc(Cc3ccccc3)o2)cc1	x	x	3.5µM*	21µM*	11µM*	u
CC(Nc1ccc(-c2nc(-c3ccncc3)no2)cc1[N+](=O)[O-])c1ccccc1 (stereo not given)	x	x	x	x	-7%	x
COc1ccc(C(=O)c2oc3ccccc3c2NC(=O)COc2ccccc2)cc1	-8%	x	x	x	0%	x
CC(=O)n1cc(/C=N/NC(=O)c2ccc([N+](=O)[O-])cc2)c2ccccc21	x	x	6%	3%	6.7µM*	11%
CS(=O)(=O)N1CCC(n2c(C(F)(F)F)nc3cccnc32)CC1	x	x	x	x	3%	x
O=C(/C=C/c1ccc(Cl)cc1Cl)Nc1cccc(S(=O)(=O)NC2=NCCCCC2)c1	15%	0%	22%	6%	2.4µM*	19%
CC(C)(C)N1C(=O)Cc2c1nc(N)c1c(N)nc(N3CCCCC3CO)c(C#N)c21 (stereo not given)	2%	-1%	24%	2%	8.5µM*	23%
OC(c1ccc(Cl)cc1)C(O)c1nc2ccccc2[nH]1 (stereo not given)	-9%	-4%	-1%	-2%	-1%	-5%
O=[N+]([O-])c1ccc(O)c(/C=N/Nc2ccccc2Cl)c1	13µM*	-3%	1.4µM*	u	4.8µM*	u
Cc1cc(C)n(CCN(C)C(=O)CCc2nnc(CCC3CCCCC3)o2)n1	x	-1%	u	u	15µM*	u
NC(=O)[C@@H]1CC2(CC(c3cccc(NC(=O)COc4ccc(Cl)cc4)c3)=NO2)CN1C(=O)COc1ccc(Cl)cc1 (stereo not given in full)	x	x	-9%	-15%	12µM*	-18%
Cc1ccc(-n2c(=O)[nH]c3cc(C(=O)NCc4ccccc4)ccc3c2=O)cc1	2%	x	x	x	-3%	x

High-throughput results as filed in PubChem.
